Autophagy mod – modulators of autophagy; MEF GFP-LC3 puncta imaging; test concentration mostly 10 µM; 190,000 tested, 0.98% active; calls only at 10 µM (by protocol); AID 463193;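 active means percentage of spot-positive cells more than 3 SD above its plate mean, without a fluorescence outlier flag or 80% toxicity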;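 further: spot-positive cell cutoff set from DMSO-treated cells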
Redox H2O2 prof – compounds producing H2O2 with reducing agent – biochemical, NIH compound library profiling, artefact control for MLSCN library redox annotation, primary screen | DTT-dependent redox cycling H2O2, phenol red/HRP absorbance; 100% = 100 µM peroxide control, 0% = buffer | activation, % at 10 µM | 200,000 tested, 0.03% active;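 active means activation of at least 50% relative to the plate's high and low controls in the primary single-dose screen; inactive means activation below 50%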;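 further: compound incubated with DTT at 0.8 mM final as the reducing agent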
NCF1 inh – p47phox (human) inhibition; inhibition, % at 24.7 µM; p47phox/p22phox peptide binding, fluorescence polarization, 2 h; P14598; 220,000 tested, 0.53% active; AID 1274;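 active means inhibition above about 30%, limit read from the data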;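 further: 0% = p47phox with labelled peptide and 100% = labelled peptide alone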
Target sequence (P14598 whole entry, looked up): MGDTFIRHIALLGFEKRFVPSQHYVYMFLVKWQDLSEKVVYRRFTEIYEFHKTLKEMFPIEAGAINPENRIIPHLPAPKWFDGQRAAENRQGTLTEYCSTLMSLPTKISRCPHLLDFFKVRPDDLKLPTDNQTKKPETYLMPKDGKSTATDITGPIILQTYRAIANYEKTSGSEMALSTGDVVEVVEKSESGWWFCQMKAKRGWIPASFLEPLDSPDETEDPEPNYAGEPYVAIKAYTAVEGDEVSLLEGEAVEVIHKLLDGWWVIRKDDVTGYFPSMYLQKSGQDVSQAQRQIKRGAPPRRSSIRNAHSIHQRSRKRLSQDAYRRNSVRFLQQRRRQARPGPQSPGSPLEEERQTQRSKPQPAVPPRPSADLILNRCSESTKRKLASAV
Arbovirus inh – arbovirus infection inhibition; 200,000 tested, 0.37% active; inhibition, % at 10 µM; arbovirus infection cell-based antiviral screen; in the data active means inhibition above about 30%
Insulin prom up – MIN6 insulin promoter up-regulation; MIN6 insulin promoter-GFP reporter, high-content imaging; hits give high values; z-score at 5 µM; 190,000 tested, 0.3% active;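 active means z-score above 3 at 5 µM with at least 500 cells counted in the well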
HMGR II inh – blocks class II HMG-CoA reductase of Enterococcus faecalis; purified E. faecalis HMGR, NADPH absorbance 340 nm kinetic; 190,000 tested, 0.41% active; inhibition, % at 10 µM; AID 1066;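 active means inhibition above a set limit, the median over all tested compounds plus 3 SD, cut at about 9.5% in these data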;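 further: enzyme runs in reverse so mevalonate oxidation gives rising NADPH absorbance; 0% = complete reaction with DMSO and 100% = background rate lacking mevalonate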
Active calls of the source: *; i = inactive; ? = inconclusive; · = not tested or not shown; + = active, no number; ! = not confirmed by another sample. In the library only some 2.2% were active in any assay of this set; here they are far more common.

SMILES	Autophagy mod	Redox H2O2 prof	NCF1 inh	Arbovirus inh	Insulin prom up	HMGR II inh
Cc1cccc(NC(=O)CSc2nc3ccccc3c3nc(CCc4c(C)n[nH]c4C)nn23)c1	i	1	0	-28	-0.76	-6
COc1cc(C(=O)Nc2ccc3c(c2)Cc2cc(NC(=O)c4cc(OC)c(OC)c(OC)c4)ccc2-3)cc(OC)c1OC	i	1	2	-35	-0.11	0
CNC(=O)COC(=O)c1cc(SC)ccc1Cl	+	0	-3	1	0.25	-10
Nc1c(-c2ccccc2)c(CSc2nc3ccccc3[nH]2)nn1-c1cccc(Cl)c1	i	0	-51	34*	-0.9	3
CCC(=O)NC(=S)Nc1cccc(NC(=O)c2ccccc2)c1	+	1	-11	0	1.2	-7
O=C(Nc1nnc(-c2ccccc2)o1)Nc1ccccc1Cl	i	-1	-25	2	3.8*	-9
Clc1ccc(CCNc2nc3ccccc3s2)cc1	i	2	-7	4	-0.27	2
Cc1ccc2nc(-c3ccc(Br)o3)oc(=O)c2c1	i	0	-4	37*	0.65	-2
CCNC(=S)N1CCCCC1CO (centres undefined)	i	0	3	-5	0.97	-5
O=C(Cc1ccc(Br)cc1)NC1CCSC1=O (centres undefined)	i	0	-6	0	·	0
Cc1cc(NC(=O)CCCn2nc([N+](=O)[O-])c(Cl)c2C)no1	+	-1	-3	1	0.7	4
Cc1ccc(C(C#N)c2ccc3c(C(F)(F)F)cc(C(F)(F)F)nc3n2)cc1 (centres undefined)	+	1	-11	-6	0.87	-2
CC1CCCCC1NC(=O)C1CCN(S(=O)(=O)N2CCC3(CC2)OCCO3)CC1 (centres undefined)	i	3	-2	1	-0.04	1
CC(C)c1ccc(C2NC(=O)CCC2[N+](=O)[O-])cc1 (centres undefined)	i	0	-8	-4	1.4	10*
Cc1[nH][nH]c(=O)c1C(c1c(C)[nH][nH]c1=O)c1cn(Cc2ccc(F)cc2)c2ccccc12	i	0	-6	2	0.18	53*
COc1ccccc1N(CC(=O)NCC1CCCO1)C(=O)CNS(=O)(=O)c1ccccc1 (centres undefined)	·	·	-2	·	0.07	·
CCCCc1c(C)nc2c(OC)cccc2c1SCCC(=O)O	i	0	34*	3	0.91	1
COc1cc(/C=N/NC(N)=O)ccc1OCC(=O)Nc1cc(C)c(C)cc1Br	+	-2	1	3	0.36	-1
CC(=O)Cc1nsc(NC(=O)c2ccc(-c3cc(C(F)(F)F)ccc3Cl)o2)n1	i	0	1	4	·	-1
NC1=C(Br)C(=O)c2ccccc2C1=O	·	·	6	·	·	·
CCN1CCN(C2=CC3=CC(=C(C#N)C#N)CCC3CC2)CC1 (centres undefined)	?	0	-70	-10	·	-4
Cc1ccc(S(=O)(=O)Oc2ccc(C)cc2/C=N/N=C2\NC(=O)C(C)S2)cc1 (centres undefined)	i	3	-15	30*	·	0
CS(=O)(=O)N(CC(O)Cn1c2ccccc2c2ccccc21)c1ccccc1 (centres undefined)	i	1	-2	42*	-0.8	-1
O=C(NCc1ccco1)c1nn2c(C(F)(F)F)cc(-c3cccs3)nc2c1Br	i	-1	-12	-10	-0.54	-7
Cc1cc(C)nc(NC(=O)/C=C/c2ccccc2Cl)n1	i	3	1	-34	0.6	6
SMILES	Autophagy mod	Redox H2O2 prof	NCF1 inh	Arbovirus inh	Insulin prom up	HMGR II inh
Cc1cc(=O)c2ccc3ccccc3c2[nH]1	i	0	-6	12	·	1
COCc1cc(=O)[nH]c(/N=C(\N)Nc2cccc(Cl)c2)n1	i	0	-6	7	0.2	-1
Cc1nc2c(o1)CCc1ccccc1C2N1CCN(C)CC1 (centres undefined)	i	0	3	1	-0.68	9.5*!
Cc1cc(C)n(-c2cccc(Cl)c2)c(=O)c1C#N	+	0	2	-5	0.76	1
COc1ccc(/C=N/n2cnnc2)cc1Cn1nc(C)c([N+](=O)[O-])c1C	i	0	-7	2	1.1	11*
O=C1C(=Cc2cccn2-c2ccc(O)cc2)C(=O)c2ccccc21	+	3	27	0	·	-2
Cc1cc(C)c2c(=O)[nH]c(SCC(=O)c3ccc(F)c(C)c3)nc2n1	i	0	38*	-12	1.2	-1
COc1ccc(-n2nnnc2-c2cnc3cc4c(cc3c2C)OCO4)cc1	i	-8	-3	1	0.49	-1
CCCOc1ccc(/C=C/C(=O)NCc2ccccc2)cc1	i	-1	-8	5	-0.32	-2
CC(NC(=S)NCCCN1CCOCC1)C12CC3CC(CC(C3)C1)C2 (centres undefined)	i	-1	-8	-8	-0.07	-2
O=C(CSc1nnc(-c2ccccc2)n1-c1ccccc1)c1ccc[nH]1	i	0	4	1	0.11	0
CCC(C)(C)NC(=O)C(c1ccc(C)cc1)N(Cc1cccs1)C(=O)c1ccc2c(c1)OCCO2 (centres undefined)	i	2	-8	-31	-1.1	1
CC(/C=N\Nc1nnc2c(n1)[nH]c1c(C)cccc12)=C\c1ccco1	i	-1	9	-24	-0.15	13*
Cc1noc(C)c1CS(=O)(=O)c1ccc(Br)cc1	i	1	-1	-1	3.2*	-2
CCc1ccc(-c2cc(C(F)(F)F)n3nc(C(=O)Nc4c(C)nn(Cc5ccc(F)cc5)c4C)cc3n2)s1	i	0	-22	-1	·	-2
O=c1c2ccccc2nc(CSc2nnnn2-c2ccccc2)n1-c1ccccc1Cl	i	-1	40*	-16	0.03	-3
CCOC(=O)Nc1ccc(NS(=O)(=O)c2ccc(C)cc2)cc1	i	1	-2	-13	-0.17	-4
CSc1nsc2nc(=O)c(/C=C3\C(C)=Nc4ccc(C)cc43)c(N)n12	i	-1	-92	20	-0.1	-2
O=C(CNC(=S)N(CCCN1CCOCC1)Cc1cccs1)NC1CC1	i	-1	-12	-4	·	-1
Cc1ccc(-c2oc3ccccc3c(=O)c2O)cc1	+	-2	-13	2	-1.4	-4
CC(C)OC(=O)c1ccc(NC(=O)c2ccccc2)cc1	+	-1	-5	-5	·	-6
CC1CN(C(=O)CCN2C(=O)c3ccccc3C2=O)CC(C)O1 (centres undefined)	i	0	0	-2	·	-5
CCC(CC)C(=O)c1c[nH]c(C(=O)NCc2ccco2)c1	i	-4	-7	-8	0.59	-11
CC(C)c1csc(CN2CCN(Cc3ccc(F)cc3)C(CCO)C2)n1 (centres undefined)	i	-1	-6	0	0.09	0
CN(c1cccc(Cl)c1)S(=O)(=O)c1cccc(C(=O)NC2=NCCS2)c1	i	3	-26	0	3.5*	-6
Cc1ccc(C(=O)Nc2sc3c(c2C(=O)O)CCCCC3)o1	i	0	-28	47*	0.9	5
